Experiment [1] is described as follows: inhibitors of TNFa-induced NFkB p65 translocation, primary screen, imaging, HUVEC, MLSMR starter and 10KST1 sets (AID 438;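 active = inhibition above 20% together with a positive visual image hit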;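 also: compound added about 3h40 before a 20 min TNFalpha stimulation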;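 as to inhibition: signal is the nuclear over cytoplasmic p65 intensity ratio per well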). Particulars: HUVEC TNFa-induced p65 nuclear translocation; cell count: measured here: nuclei count (cytotoxicity indicator), at 2.08 µM; inhibition: at 2 µM, stronger effect = higher value, 0% TNFa-plus-vehicle, 100% no-TNFa wells.
Experiment [2] in a line: reduction of polyQ htt aggregates in cells – imaging, exon1htt(103Q)mCFP cells, high-content imaging, primary screen (AID 483;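 active = visual image review flags a hit and inhibition of aggregation exceeds 20%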;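 also: compound exposure lasted 3 days before fixation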;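 as to nuclei count: percent of the per-plate median nuclei count of sample wells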). Particulars: exon1htt(103Q)mCFP cell line, aggregate imaging, at 2 µM; inhibition of aggregation: stronger effect = higher value; nuclei count: measured here: cell count, toxicity.
The nature of experiment [3]: endothelial E-selectin expression blockers – imaging, HUVEC, immunofluorescence, MLSMR starter and 10KST1 sets, primary screen (AID 487;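 active = visually confirmed hit in the image check and inhibition above 20%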;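 as to inhibition: signal is fraction of cell area covered by stained E-selectin grains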;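 as to nuclei count: 100% = median nuclei count of all wells on the same plate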). Particulars: HUVEC TNFalpha-induced E-selectin immunofluorescence imaging, at 2 µM; inhibition: stronger effect = higher value; nuclei count: measured here: cell number, toxicity.
In experiment [4] the target is Voltage-gated potassium channel subunit beta-2 (Rattus norvegicus) (UniProt P62483). In words: inhibitors of rat Kvbeta2 reductase activity – biochemical, NADPH fluorescence, primary screen (AID 622;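 active = fluorescence slope higher than the sample average by over 3 SD, cut at about -0.22 in these data, passing the limit was not always enough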;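 also: slope of raw intensity against log time taken from 70 to 1610 s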). The settings on record: recombinant KvBeta, 4-cyanobenzaldehyde reduction, at 10 µM, stronger effect = higher value.
Experiment [5] shares this target. Briefly: enhancers of rat Kvbeta2 NADPH turnover – biochemical, NADPH fluorescence, primary screen (AID 623;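 active = NADPH fluorescence slope more negative than the mean of all samples by about 3 SD, 99.7% confidence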;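 also: fluorescence intensity change per second fitted from 20 to 320 s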). Particulars: Recombinant KvBeta, NADPH fluorescence decrease slope, 10 min; at 10 µM; stronger effect = lower value.
The target in experiment [6] is Alpha-2C adrenergic receptor (Homo sapiens) (UniProt P18825). In words: compounds altering alpha2C-coupled GIRK flux – cell-based, HEK293 alpha2C/GIRK1/2, thallium flux, primary screen (AID 624;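 active = fluorescence slope after compound addition differing from the mean of all screened samples at 99.7% confidence, in either direction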;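 also: slope of fluorescence ratio to pre-addition baseline per second over 15 to 24 s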). The settings on record: thallium flux BTC fluorescence, at 10 µM, actives lie on both sides.
Experiment [7] in a line: blockers of RIG-like receptor reporter activation – cell-based, Sendai virus stimulus, luciferase, 10K MLSCN set, TLR/RLR signaling modifier project, primary screen (AID 602276).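 Also: firefly luciferase from ISG56 promoter only with Renilla not read in this screen; 0% = Sendai virus plus DMSO and 100% = medium plus DMSO without virus.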 Particulars: HEK293 RL24 IRF3 luciferase reporter, at 10 µM, stronger effect = higher value. (In a reporter assay the amount or activity of a reporter protein is the signal.)
The nature of experiment [8]: TLR3 IRF3 reporter activation blockers – cell-based, poly I:C stimulus, luciferase, 10K MLSCN set, primary screen (AID 602277;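 active = inhibition of the reporter signal at or above 50%; inactive = inhibition below 50%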). Particulars: HEK293-TLR3 RL24 IRF3 luciferase reporter, at 10 µM, stronger effect = higher value.

Activity calls are given as the source filed them.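 The calls were made as follows, unless noted: active = inhibition at or above 50% at 10 µM; inactive = inhibition below 50%.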

Chain of Alpha-2C adrenergic receptor (Homo sapiens) (P18825 whole entry, looked up): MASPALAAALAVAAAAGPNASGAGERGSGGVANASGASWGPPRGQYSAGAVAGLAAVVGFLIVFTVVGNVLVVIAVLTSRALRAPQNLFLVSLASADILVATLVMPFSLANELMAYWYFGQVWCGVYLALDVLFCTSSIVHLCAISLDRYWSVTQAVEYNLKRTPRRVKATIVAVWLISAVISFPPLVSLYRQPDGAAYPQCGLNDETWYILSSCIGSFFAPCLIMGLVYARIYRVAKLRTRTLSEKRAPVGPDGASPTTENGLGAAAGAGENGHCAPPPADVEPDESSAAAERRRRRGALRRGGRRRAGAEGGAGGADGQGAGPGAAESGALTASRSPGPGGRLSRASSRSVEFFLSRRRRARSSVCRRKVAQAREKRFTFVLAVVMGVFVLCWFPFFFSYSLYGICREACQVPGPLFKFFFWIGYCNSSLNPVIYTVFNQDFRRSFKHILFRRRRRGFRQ
Chain of Voltage-gated potassium channel subunit beta-2 (Rattus norvegicus) (P62483 whole entry, looked up): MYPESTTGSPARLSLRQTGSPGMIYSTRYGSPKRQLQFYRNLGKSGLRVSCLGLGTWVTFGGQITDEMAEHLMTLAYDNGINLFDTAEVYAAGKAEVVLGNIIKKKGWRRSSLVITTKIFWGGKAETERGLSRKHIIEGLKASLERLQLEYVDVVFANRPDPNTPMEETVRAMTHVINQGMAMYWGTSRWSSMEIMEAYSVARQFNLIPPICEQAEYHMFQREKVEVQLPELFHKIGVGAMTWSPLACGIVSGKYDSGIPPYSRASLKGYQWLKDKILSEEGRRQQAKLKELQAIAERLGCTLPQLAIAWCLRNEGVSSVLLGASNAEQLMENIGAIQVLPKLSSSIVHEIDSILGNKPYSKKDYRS

As a reminder, the inhibition is the change of the read-out against control, counted positive when it falls. Regarding `CCCN(C(=O)CSc1nnc(-c2ccoc2C)n1N)C1CCS(=O)(=O)C1` (centres undefined), the cell count in experiment [1] came out at 468. In addition, the inhibition was 11.7% (inactive) in experiment [1], 30.6% (inactive) in experiment [3], 15.7% (inactive) in experiment [7] and 22.7% (inactive) in experiment [8]. For the same molecule, the inhibition of aggregation in experiment [2] is -26.6% (inactive). Besides, the values for the nuclei count in experiment [2] and in experiment [3] were 116% and 108%, respectively. Moreover, in experiment [4], the fluorescence slope was -0.413 (inactive). Besides, the NADPH fluorescence slope in experiment [5] is -8.5e-05 (inactive). Further, in experiment [6], the slope was 0.00528 (inactive).

As for `O=C(O)CCCC(=O)Nc1nc(-c2ccc(F)cc2)cs1`, the cell count in experiment [1] amounted to 392. Moreover, the inhibition in experiment [1] was -1.3% (inactive); in experiment [3] it was -90.5% (inactive); in experiment [7], 6.78% (inactive); in experiment [8], 14.9% (inactive). The inhibition of aggregation in experiment [2] was -6.1% (inactive). Further, the nuclei count in experiment [2] stood at 94.3%; in experiment [3] it was 141%. Besides, in experiment [4], the fluorescence slope is -0.327 (inactive). Also, the NADPH fluorescence slope in experiment [5] is -1.1e-05 (inactive). For the same molecule, the slope in experiment [6] is 0.00291 (inactive).

As for `COc1ccc(CCNC(=O)C2CCN(S(=O)(=O)c3cc(OC)ccc3OC)CC2)cc1`, the cell count in experiment [1] came out at 269. Moreover, the inhibition is -5.3% (inactive) in experiment [1], -26.1% (inactive) in experiment [3], 14.7% (inactive) in experiment [7] and 31.4% (inactive) in experiment [8]. In addition, the inhibition of aggregation in experiment [2] was 3% (inactive). Besides, the nuclei count in experiment [2] was 93.2%; in experiment [3], 98.3%. Also, the fluorescence slope in experiment [4] is -0.39 (inactive). The NADPH fluorescence slope in experiment [5] is -6.1e-05 (inactive). Besides, the slope in experiment [6] was 0.00597 (inactive).

Consider `O=C(CSc1nnc2ncccn12)N1CCCCCC1`, for which, in experiment [1], the cell count turned out to be 673. The inhibition is 26.6% (active) in experiment [1], -9.5% (inactive) in experiment [3], 4.98% (inactive) in experiment [7] and 99.3% (active) in experiment [8]. The inhibition of aggregation in experiment [2] was 8.3% (inactive). Moreover, the nuclei count in experiment [2] was found to be 106%; in experiment [3] it was 82.7%. Further, in experiment [4], the fluorescence slope was -0.475 (inactive). The NADPH fluorescence slope in experiment [5] was -0.000211 (inactive). Besides, the slope in experiment [6] is 0.00529 (inactive).

Regarding `O=C(Nc1ccc2c(c1)OCCO2)c1ccco1`, the cell count in experiment [1] is 337. The inhibition in experiment [1] is -3.5% (inactive); in experiment [3], 6.1% (inactive); in experiment [7] it was -48.4% (inactive); in experiment [8], -81.4% (inactive). In addition, in experiment [2], the inhibition of aggregation is -13.9% (inactive). For the same molecule, the results for the nuclei count in experiment [2] and in experiment [3] were 118% and 102%, respectively. Also, the fluorescence slope in experiment [4] is -0.488 (inactive). Besides, the NADPH fluorescence slope in experiment [5] is -3.7e-05 (inactive). Moreover, the slope in experiment [6] is 0.00709 (inactive).

Turning to `Cc1cccc(N2C(=O)CC(Sc3nc(C)c4c(n3)CCCC4)C2=O)c1` (centres undefined), the cell count in experiment [1] was 603. Besides, the inhibition in experiment [1] is 3.4% (inactive); in experiment [3], 2% (inactive); in experiment [7], -11.6% (inactive); in experiment [8] it was -8.43% (inactive). Moreover, in experiment [2], the inhibition of aggregation is -4.5% (inactive). The nuclei count in experiment [2] turned out to be 105%; in experiment [3], 104%. For the same molecule, the fluorescence slope in experiment [4] was -0.592 (inactive). Also, the NADPH fluorescence slope in experiment [5] is -2.5e-05 (inactive). Also, the slope in experiment [6] was 0.00308 (inactive).

Consider `CCc1nc(SCc2cc(Cl)ccc2OC)n[nH]1`, for which, in experiment [1], the cell count amounted to 661. Further, the inhibition in experiment [1] was 8.7% (inactive); in experiment [3], -47.4% (inactive); in experiment [7], -11.3% (inactive); in experiment [8], -22.3% (inactive). The inhibition of aggregation in experiment [2] was -8.3% (inactive). Moreover, the nuclei count in experiment [2] stood at 95.5%; in experiment [3], 103%. Further, the fluorescence slope in experiment [4] is -0.36 (inactive). In addition, in experiment [5], the NADPH fluorescence slope is -6.3e-05 (inactive). Also, the slope in experiment [6] is 0.00554 (inactive).

For `O=C(Cn1c(=O)sc2ccccc21)NCCOc1ccccc1F`, the cell count in experiment [1] came to 780. The inhibition is -12% (inactive) in experiment [1], 36.2% (inactive) in experiment [3], 0.0246% (inactive) in experiment [7] and 6.19% (inactive) in experiment [8]. In addition, in experiment [2], the inhibition of aggregation was -3.1% (inactive). For the same molecule, the nuclei count in experiment [2] came out at 104%; in experiment [3], 108%. Also, in experiment [4], the fluorescence slope is -0.514 (inactive). Moreover, in experiment [5], the NADPH fluorescence slope is -9e-06 (inactive). Besides, the slope in experiment [6] was 0.00676 (inactive).

Consider `Cc1nc(CNS(=O)(=O)c2cccc(F)c2)cs1`, for which, in experiment [1], the cell count was found to be 307. The inhibition was 5% (inactive) in experiment [1], -10.3% (inactive) in experiment [3], 7.13% (inactive) in experiment [7] and 20.4% (inactive) in experiment [8]. In experiment [2], the inhibition of aggregation was 14.1% (inactive). Further, the nuclei count amounted to 87.9% in experiment [2] and 92.4% in experiment [3]. Besides, in experiment [4], the fluorescence slope is -0.506 (inactive). Also, the NADPH fluorescence slope in experiment [5] was -3.7e-05 (inactive). Besides, the slope in experiment [6] was 0.00673 (inactive).
